Assay results reported in PubChem BioAssay (NCATS).
Records with an inconclusive call do not appear. Some structures have more than one record in an assay (separate samples or runs), and their calls can disagree. Activity calls are given as the source filed them. Unless noted, the call rests on the fitted dose curve; in most records, active means well fitted curve in the direction sought with a large enough effect; inconclusive means small, poorly fitted or top-dose-only effect, or another doubt; inactive means no such curve, though single readings can be large; an effect the other way counts as inactive or inconclusive.

Key:
[1] = Validation of Assay for Modulators of Lamin A Splicing (AID 1459; active means well fitted curve in the direction sought with a large enough effect in the signal ratio; the % refers to the signal ratio;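 further: cells exposed to compound for two days before reading; 0% is about no effect; ratio rise marks activators and ratio drop marks inhibitors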)
Procedure, shortened: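 S3 HeLa cells stably expressing a lamin A-EGFP splicing minigene and DsRed2 were seeded at 600 cells/well in Opti-MEM with 2% FBS, pin-dosed, and incubated 48 hrs at 37 °C, 5% CO2. Laser-scanning cytometry (488 nm) gave GFP/RFP total intensity ratio.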

[2] = qHTS Assay for Lipid Storage Modulators (AID 1519; calls by dose curve); conditions: Drosophila S3 cells, BODIPY lipid droplet/cell ratio, laser cytometry, cells loaded with oleic acid
Procedure, shortened: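 Cells seeded at 5,000 per well were treated with compounds over a concentration series and loaded with oleic acid (400 uM, as added). Lipid droplet fluorescence (488 nm excitation, 500-530 nm channel) was read by laser-scanning cytometry and normalized to 20 uM Triacsin C.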

[3] = target: DNA repair nuclease/redox regulator APEX1 (Homo sapiens) (UniProt P27695); assay: qHTS Validation Assay for Inhibitors of the Human Apurinic/apyrimidinic Endonuclease 1 (APE1) (AID 1705;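 further: TAMRA fluorescence gain over two minutes as APE1 cuts a quenched THF abasic duplex; on the % scale 0 is the no-effect control and ±100 the full control effect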)
Chain of DNA repair nuclease/redox regulator APEX1 (Homo sapiens) (P27695 whole entry, looked up): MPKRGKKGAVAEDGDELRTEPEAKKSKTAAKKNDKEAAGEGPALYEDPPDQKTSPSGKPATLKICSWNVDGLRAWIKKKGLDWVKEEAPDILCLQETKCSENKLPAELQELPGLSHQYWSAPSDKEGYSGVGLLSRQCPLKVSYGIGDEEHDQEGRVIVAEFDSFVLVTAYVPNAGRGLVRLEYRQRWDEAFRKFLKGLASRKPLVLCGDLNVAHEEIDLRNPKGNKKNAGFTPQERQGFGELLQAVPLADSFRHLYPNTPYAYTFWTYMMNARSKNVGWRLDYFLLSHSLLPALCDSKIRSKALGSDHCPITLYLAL
Procedure, shortened: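 Human APE1 was preincubated with compound for 15 min at room temperature, then 50 nM (final) THF-abasic double-stranded DNA substrate bearing 5'-TAMRA and 3'-BHQ-2 was added. Incision-driven fluorescence rise (ex 525/em 598 nm) was read kinetically.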

[4] = Counterscreen for APE1 Inhibitors: Fluorescent Dye Displacement Validation Assay (AID 1707);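 further: plate controls were ThO with dsDNA and no compound for no effect and ThO without dsDNA for full effect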
Procedure, shortened: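 ThO 250 nM + dsDNA 50 nM (THF abasic site, 5'-TAMRA), Tris-HCl pH7.5/50mM NaCl/2 mM MgCl2/0.01% Tween-20; compounds pin-transferred; ex 480/em 540 nm endpoint. Neutral = no compound; no-DNA ThO wells = negative control.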

[5] = target: Endonuclease 4 (Escherichia coli (strain K12)) (UniProt P0A6C1); assay: Counterscreen for APE1 Inhibitors: qHTS Validation Assay for Inhibitors of Endonuclease IV (AID 1708); further: on the % scale 0 is the no-effect control and ±100 the full control effect
Procedure, shortened: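 Concentration-response counterscreen run identically to the APE1 assay: 15 min room-temperature preincubation of 2 nM enzyme with compound, reaction started with 50 nM quenched abasic DNA, progress taken from kinetic fluorescence.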

[6] = qHTS for differential inhibitors of proliferation of Plasmodium falciparum line 7G8 (AID 1815);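 further: potency means the concentration at half of the fitted maximal effect; parasite growth measured after three days of incubation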
[7] = qHTS for differential inhibitors of proliferation of Plasmodium falciparum line GB4 (AID 1816); conditions: Potency: Plasmodium falciparum GB4 proliferation inhibition;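 further: potency means the concentration at half of the fitted maximal effect; parasite growth measured after 72 h incubation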
[8] = qHTS for differential inhibitors of proliferation of Plasmodium falciparum line D10 (AID 1877);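 further: potency means the concentration at half of the fitted maximal effect; parasites grown with compound for 72 h before DNA staining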
[9] = qHTS for differential inhibitors of proliferation of Plasmodium falciparum line W2 (AID 1883); conditions: Potency: Plasmodium falciparum W2 proliferation inhibition;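 further: potency means the concentration at half of the fitted maximal effect; parasites grown with compound for 72 h before lysis and staining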
[10] = qHTS for differential inhibitors of proliferation of Plasmodium falciparum line HB3 (AID 1886); conditions: Potency: Plasmodium falciparum HB3 proliferation inhibition;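 further: potency means the concentration at half of the fitted maximal effect; parasites grown with compound for 72 h before SYBR Green readout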
[11] = target: ATP-dependent DNA helicase Q1 (Homo sapiens) (UniProt P46063); assay: qHTS Validation Assay for Inhibitors of RecQ-Like Dna Helicase 1 (RECQ1) (AID 2353);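 further: plate controls were DMSO vehicle for no effect and enzyme-free control for full effect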
Chain of ATP-dependent DNA helicase Q1 (Homo sapiens) (P46063 whole entry, looked up): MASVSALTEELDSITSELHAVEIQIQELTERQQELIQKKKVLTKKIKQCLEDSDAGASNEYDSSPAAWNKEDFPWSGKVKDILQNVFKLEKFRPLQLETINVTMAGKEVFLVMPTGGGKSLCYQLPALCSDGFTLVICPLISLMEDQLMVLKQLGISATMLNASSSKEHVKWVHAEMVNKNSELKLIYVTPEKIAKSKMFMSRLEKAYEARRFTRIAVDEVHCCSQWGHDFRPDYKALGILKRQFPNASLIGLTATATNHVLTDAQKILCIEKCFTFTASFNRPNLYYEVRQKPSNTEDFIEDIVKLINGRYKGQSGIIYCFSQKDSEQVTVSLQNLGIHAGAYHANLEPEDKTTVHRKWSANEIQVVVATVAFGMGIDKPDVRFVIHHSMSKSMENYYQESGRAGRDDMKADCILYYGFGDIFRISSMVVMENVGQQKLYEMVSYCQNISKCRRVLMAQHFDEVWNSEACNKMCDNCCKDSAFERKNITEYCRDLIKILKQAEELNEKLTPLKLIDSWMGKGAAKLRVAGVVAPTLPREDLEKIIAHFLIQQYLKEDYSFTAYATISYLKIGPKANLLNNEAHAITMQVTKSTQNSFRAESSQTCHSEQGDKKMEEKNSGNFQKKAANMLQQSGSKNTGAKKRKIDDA
Procedure, shortened: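 50 nM RECQ1T1 preincubated 15 min with compound in Tris pH 8.0 buffer with MgCl2, DTT, Tween-20 and 2.5 ug/ml poly(dI-dC); started with 200 nM TAMRA/BHQ-2 forked duplex and 2 mM ATP. Unwinding read as fluorescence (525/598 nm), two reads 2 h apart.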

[12] = Validation screen for small molecules that induce DNA re-replication in MCF 10A normal breast cells (AID 463097); further: 0% is about no effect; nearly all actives have a fitted effect of over 60% in size
Procedure, shortened: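 Readout: Hoechst nuclear fluorescence intensity, 405 ex / 500-530 em, by scanning plate imager; re-replication scored as increase in nuclei with elevated DNA content. Cells exposed to compound 48 hr, 37 C, 5% CO2 beforehand.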

[13] = Quantitative high throughput screen for delayed death inhibitors of the malarial parasite plastid, 96 hour incubation (AID 488745); further: on the % scale 0 is the no-effect control and ±100 the full control effect; nearly all actives have a fitted effect of over 70% in size
Procedure, shortened: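 Luciferase-expressing P. falciparum in erythrocytes (2% hematocrit, 0.1% parasitemia) incubated with compound for 96 h at 37 C, 5% CO2, in RPMI 1640 with 0.5% Albumax. Growth inhibition read as decreased luminescence.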

[14] = Quantitative high throughput screen for delayed death inhibitors of the malarial parasite plastid, 48 hour incubation (AID 488752); further: on the % scale 0 is the no-effect control and ±100 the full control effect; nearly all actives have a fitted effect of over 65% in size
Procedure, shortened: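 Erythrocytes infected with firefly luciferase-expressing P. falciparum (2% hematocrit, 0.1% parasitemia) cultured with compound for 48 h at 37 C, 5% CO2, in RPMI 1640/0.5% Albumax. Growth inhibition read as loss of luminescence.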

[15] = target: M-phase phosphoprotein 8 (Homo sapiens) (UniProt Q99549); assay: qHTS Validation Assay for Inhibitors for MPP8 Chromodomain Interactions with Methylated Histone Tails (AID 488949);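 further: AlphaScreen signal from MPP8 chromodomain bound to biotinylated H3K9me3 peptide; top concentration of the series differs between compounds; on the % scale 0 is the no-effect control and ±100 the full control effect; nearly all actives have a fitted effect of over 55% in size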
Chain of M-phase phosphoprotein 8 (Homo sapiens) (Q99549 whole entry, looked up): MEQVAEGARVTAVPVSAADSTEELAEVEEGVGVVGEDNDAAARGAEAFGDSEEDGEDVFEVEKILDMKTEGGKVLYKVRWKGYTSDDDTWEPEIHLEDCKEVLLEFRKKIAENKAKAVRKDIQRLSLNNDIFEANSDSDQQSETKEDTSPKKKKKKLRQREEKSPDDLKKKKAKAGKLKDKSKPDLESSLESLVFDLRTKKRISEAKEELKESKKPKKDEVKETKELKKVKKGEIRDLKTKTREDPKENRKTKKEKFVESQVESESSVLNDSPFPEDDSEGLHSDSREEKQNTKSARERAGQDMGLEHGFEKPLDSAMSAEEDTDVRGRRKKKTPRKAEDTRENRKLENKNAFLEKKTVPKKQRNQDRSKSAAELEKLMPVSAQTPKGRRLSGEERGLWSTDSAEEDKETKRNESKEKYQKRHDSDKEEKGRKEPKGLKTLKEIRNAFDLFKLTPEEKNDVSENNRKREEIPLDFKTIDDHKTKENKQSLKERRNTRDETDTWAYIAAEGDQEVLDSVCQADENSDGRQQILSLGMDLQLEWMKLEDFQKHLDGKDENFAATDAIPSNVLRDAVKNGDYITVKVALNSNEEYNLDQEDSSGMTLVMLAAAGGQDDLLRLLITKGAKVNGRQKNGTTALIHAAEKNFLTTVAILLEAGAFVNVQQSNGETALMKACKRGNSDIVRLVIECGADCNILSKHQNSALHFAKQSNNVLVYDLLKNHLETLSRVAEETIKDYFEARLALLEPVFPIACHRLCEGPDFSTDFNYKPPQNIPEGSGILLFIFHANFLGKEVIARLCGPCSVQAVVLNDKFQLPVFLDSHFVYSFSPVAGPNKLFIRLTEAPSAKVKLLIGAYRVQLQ
Procedure, shortened: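 MPP8 (50 nM) was preincubated with biotinylated H3(1-18)K9me3 peptide (50 nM) in PBS pH 7.4, 0.01% Tween-20 for 30 min at room temperature, then with compounds for 30 min; binding was detected by AlphaScreen.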

[16] = target: Transient receptor potential cation channel subfamily V member 1 (Homo sapiens) (UniProt Q8NER1); assay: HTS Assay for Compounds that Act as Enhancers of the Vanilloid Receptor 1 (AID 488979); further: 0% is about no effect
Procedure, shortened: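 TRPV1-expressing cells loaded with Fluo-8 calcium dye; compounds added and calcium influx read kinetically for 3 min (agonist phase), then capsaicin at EC20 added and read 2 min more for enhancement. Fluorescence ex 480/em 520 nm.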

[17] = target: Galactokinase (Homo sapiens) (UniProt P51570); assay: qHTS Validation Assay for Inhibitors of Human Galactokinase (GALK) (AID 493189); further: 0% is about no effect
Chain of Galactokinase (Homo sapiens) (P51570 whole entry, looked up): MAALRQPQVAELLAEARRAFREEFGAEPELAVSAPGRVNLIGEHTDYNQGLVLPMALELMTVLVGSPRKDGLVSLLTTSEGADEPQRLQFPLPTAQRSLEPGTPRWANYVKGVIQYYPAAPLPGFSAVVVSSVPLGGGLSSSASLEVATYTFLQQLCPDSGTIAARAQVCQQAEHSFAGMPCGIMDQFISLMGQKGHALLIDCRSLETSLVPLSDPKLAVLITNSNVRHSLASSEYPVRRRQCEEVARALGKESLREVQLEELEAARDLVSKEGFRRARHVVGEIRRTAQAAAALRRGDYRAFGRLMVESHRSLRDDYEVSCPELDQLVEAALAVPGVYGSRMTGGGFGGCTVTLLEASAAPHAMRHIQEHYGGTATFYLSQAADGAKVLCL
Procedure, shortened: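 GALK (5 nM) with 35 uM ATP and 100 uM galactose in HEPES pH8.0, MgCl2, NaCl, DTT, BSA; 1 h at room temperature. Residual ATP read by Kinase-Glo Plus luminescence after 10 min.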

[18] = Validation screen for small molecules that induce DNA re-replication in SW480 colon adenocarcinoma cells (AID 504364); further: 0% is about no effect
Procedure, shortened: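 SW480 cells (250/well) exposed 48 h at 37 C, 5% CO2, then Hoechst-stained 40 min. Nuclear DNA content imaged by fluorescence scanning (405 nm excitation, 500-530 nm emission); re-replication scored as increased nuclei with elevated intensity.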

[19] = target: Voltage-gated inwardly rectifying potassium channel KCNH2 (Homo sapiens) (UniProt Q12809); assay: qHTS Assay for Small Molecule Inhibitors of the Human hERG Channel Activity (AID 588834);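 further: top concentration of the series differs between compounds; on the % scale 0 is the no-effect control and ±100 the full control effect; lower thallium flux fluorescence means stronger hERG block; nearly all actives have a fitted effect of over 50% in size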
Chain of Voltage-gated inwardly rectifying potassium channel KCNH2 (Homo sapiens) (Q12809 whole entry, looked up): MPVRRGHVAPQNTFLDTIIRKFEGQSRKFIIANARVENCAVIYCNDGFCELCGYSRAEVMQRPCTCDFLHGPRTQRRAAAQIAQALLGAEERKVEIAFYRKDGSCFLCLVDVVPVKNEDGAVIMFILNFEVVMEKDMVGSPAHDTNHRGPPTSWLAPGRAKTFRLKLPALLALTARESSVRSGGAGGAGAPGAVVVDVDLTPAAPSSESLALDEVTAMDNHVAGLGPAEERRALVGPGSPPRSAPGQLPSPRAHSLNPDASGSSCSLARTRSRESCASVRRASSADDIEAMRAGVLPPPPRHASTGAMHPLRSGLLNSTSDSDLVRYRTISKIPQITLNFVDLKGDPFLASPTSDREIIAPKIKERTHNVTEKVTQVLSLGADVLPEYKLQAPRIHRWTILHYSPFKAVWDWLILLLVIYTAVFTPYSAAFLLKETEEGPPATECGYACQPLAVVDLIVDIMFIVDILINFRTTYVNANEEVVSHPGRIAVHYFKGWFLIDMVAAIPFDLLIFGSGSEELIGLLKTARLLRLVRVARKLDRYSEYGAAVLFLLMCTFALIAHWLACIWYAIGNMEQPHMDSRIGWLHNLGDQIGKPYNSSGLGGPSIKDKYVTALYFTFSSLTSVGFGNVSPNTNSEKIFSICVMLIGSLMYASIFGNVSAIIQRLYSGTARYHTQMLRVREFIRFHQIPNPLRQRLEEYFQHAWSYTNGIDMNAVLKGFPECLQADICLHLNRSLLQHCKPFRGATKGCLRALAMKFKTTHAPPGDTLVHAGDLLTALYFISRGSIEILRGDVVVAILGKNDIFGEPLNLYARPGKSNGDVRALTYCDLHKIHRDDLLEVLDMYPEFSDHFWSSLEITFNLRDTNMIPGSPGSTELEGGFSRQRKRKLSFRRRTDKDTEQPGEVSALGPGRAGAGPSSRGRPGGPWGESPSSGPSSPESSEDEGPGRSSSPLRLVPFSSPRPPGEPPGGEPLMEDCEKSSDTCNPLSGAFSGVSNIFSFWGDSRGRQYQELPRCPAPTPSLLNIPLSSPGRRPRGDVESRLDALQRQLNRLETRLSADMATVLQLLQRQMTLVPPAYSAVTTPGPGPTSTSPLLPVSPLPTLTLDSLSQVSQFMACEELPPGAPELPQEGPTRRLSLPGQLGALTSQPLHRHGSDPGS
Procedure, shortened: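 U2OS cells transduced with hERG via BacMam (MOI ~100), plated 2000/well, loaded with FluxOR thallium dye, compound ~10 min, then stimulation buffer; fluorescence decrease read kinetically; AC50 from Hill fits.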

[20] = test system: Zika virus NS2B-NS3 protease; assay: Primary screen GU AMC qHTS for Zika virus inhibitors (AID 1347154);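 further: 0% = no-inhibitor control and -100% = no-enzyme control; nearly all actives have a fitted effect of over 70% in size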
Procedure, shortened: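 Unlinked Zika NS2B hydrophilic domain/NS3 protease domain noncovalent complex (25 nM final) in 10 mM Tris-HCl pH 8.0, 0.01% Tween 20, with AMC peptide substrate. Fluorescence (ex 340, em 450 nm) change over 15 min, room temperature; percent inhibition fitted to 4-parameter Hill equation.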

[21] = Counterscreen qHTS for small molecule stabilizers of the endoplasmic reticulum resident proteome: GLuc-NoTag assay (AID 1508627);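 further: SH-SY5Y cells given compound then 100 nM thapsigargin to empty ER calcium; 0% = thapsigargin alone and -100% = DMSO vehicle control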
Procedure, shortened: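 SH-SY5Y cells stably expressing constitutively secreted GLuc (no SERCaMP tag) were pre-incubated 5 h, treated with compound for 19 h, then 100 nM thapsigargin for 4 h at 37C; medium GLuc read by coelenterazine luminescence.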

[22] = Confirmatory qHTS for small molecule stabilizers of the endoplasmic reticulum resident proteome: Secreted ER Calcium Modulated Protein (SERCaMP) assay (AID 1508628); further: nearly all actives have a fitted effect of over 40% in size; further: potency means the concentration at half of the fitted maximal effect
Procedure, shortened: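 SH-SY5Y cells stably expressing GLuc-SERCaMP, treated 16 h with compound (primary 1.53, 7.67, 38.3 uM; confirmation 11 concentrations, up to 76.6 uM), then 100 nM thapsigargin for 4 h. Secreted Gaussia luciferase in medium read by coelenterazine luminescence.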

[23] = Cell Viability qHTS for small molecule stabilizers of the endoplasmic reticulum resident proteome (AID 1508629); conditions: cell viability counter-screen, 100 nM thapsigargin for final 4 h;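 further: human SH-SY5Y neuroblastoma cells carrying the GLuc-SERCaMP reporter; compound exposure about 46 h in total before the viability read; on the % scale 0 is the no-effect control and ±100 the full control effect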
[24] = Primary qHTS for inhibitors of nuclear receptor binding SET domain protein 2 (NSD2) in an RCH-ACV wild type WT cells (2C) (AID 1645877); further: on the % scale 0 is the no-effect control and ±100 the full control effect; nearly all actives have a fitted effect of over 70% in size
[25] = qHTS for differential inhibitors of proliferation of Plasmodium falciparum line 3D7 (AID 1876); further: potency means the concentration at half of the fitted maximal effect
[26] = qHTS for differential inhibitors of proliferation of Plasmodium falciparum line Dd2 (AID 1882); conditions: Potency: Plasmodium falciparum Dd2 proliferation inhibition; further: potency means the concentration at half of the fitted maximal effect; nearly all actives have a fitted effect of over 65% in size
Procedure, shortened: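 Dd2-infected erythrocytes (0.3% parasitemia, 2.5% hematocrit final) incubated with compound 72 h at 37 C, 5% CO2; lysed with saponin/Triton buffer containing SYBR Green I, incubated overnight in the dark, then read by fluorescence (485/535 nm). Normalized to 0.29 uM artemisinin and DMSO.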

[27] = target: Ferritin light chain (Equus caballus) (UniProt P02791); assay: qHTS Validation Assay for Identification of Novel General Anesthetics (AID 2323); further: on the % scale 0 is the no-effect control and ±100 the full control effect
Chain of Ferritin light chain (Equus caballus) (P02791 2-175 limits assumed): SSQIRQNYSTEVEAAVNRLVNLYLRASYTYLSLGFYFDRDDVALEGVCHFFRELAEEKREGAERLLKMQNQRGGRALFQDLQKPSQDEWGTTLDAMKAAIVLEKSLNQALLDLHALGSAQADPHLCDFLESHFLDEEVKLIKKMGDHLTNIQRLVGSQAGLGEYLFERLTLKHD
Procedure, shortened: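 Competitive displacement of profluorescent 1-aminoanthracene (1-AMA, 50% saturated solution in PBS) from 10 uM horse-spleen apoferritin. Compounds incubated 10 min at room temperature; fluorescence read at 380 nm excitation/535 nm emission, normalized to free 1-AMA and complex, fitted with four-parameter Hill equation.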

[28] = target: RecQ-like DNA helicase BLM (Homo sapiens) (UniProt P54132); assay: qHTS Validation Assay for Inhibitors of Bloom's syndrome helicase (BLM) (AID 2364);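 further: plate controls were DMSO vehicle for no effect and enzyme-free control for full effect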
Chain of RecQ-like DNA helicase BLM (Homo sapiens) (P54132 whole entry, looked up): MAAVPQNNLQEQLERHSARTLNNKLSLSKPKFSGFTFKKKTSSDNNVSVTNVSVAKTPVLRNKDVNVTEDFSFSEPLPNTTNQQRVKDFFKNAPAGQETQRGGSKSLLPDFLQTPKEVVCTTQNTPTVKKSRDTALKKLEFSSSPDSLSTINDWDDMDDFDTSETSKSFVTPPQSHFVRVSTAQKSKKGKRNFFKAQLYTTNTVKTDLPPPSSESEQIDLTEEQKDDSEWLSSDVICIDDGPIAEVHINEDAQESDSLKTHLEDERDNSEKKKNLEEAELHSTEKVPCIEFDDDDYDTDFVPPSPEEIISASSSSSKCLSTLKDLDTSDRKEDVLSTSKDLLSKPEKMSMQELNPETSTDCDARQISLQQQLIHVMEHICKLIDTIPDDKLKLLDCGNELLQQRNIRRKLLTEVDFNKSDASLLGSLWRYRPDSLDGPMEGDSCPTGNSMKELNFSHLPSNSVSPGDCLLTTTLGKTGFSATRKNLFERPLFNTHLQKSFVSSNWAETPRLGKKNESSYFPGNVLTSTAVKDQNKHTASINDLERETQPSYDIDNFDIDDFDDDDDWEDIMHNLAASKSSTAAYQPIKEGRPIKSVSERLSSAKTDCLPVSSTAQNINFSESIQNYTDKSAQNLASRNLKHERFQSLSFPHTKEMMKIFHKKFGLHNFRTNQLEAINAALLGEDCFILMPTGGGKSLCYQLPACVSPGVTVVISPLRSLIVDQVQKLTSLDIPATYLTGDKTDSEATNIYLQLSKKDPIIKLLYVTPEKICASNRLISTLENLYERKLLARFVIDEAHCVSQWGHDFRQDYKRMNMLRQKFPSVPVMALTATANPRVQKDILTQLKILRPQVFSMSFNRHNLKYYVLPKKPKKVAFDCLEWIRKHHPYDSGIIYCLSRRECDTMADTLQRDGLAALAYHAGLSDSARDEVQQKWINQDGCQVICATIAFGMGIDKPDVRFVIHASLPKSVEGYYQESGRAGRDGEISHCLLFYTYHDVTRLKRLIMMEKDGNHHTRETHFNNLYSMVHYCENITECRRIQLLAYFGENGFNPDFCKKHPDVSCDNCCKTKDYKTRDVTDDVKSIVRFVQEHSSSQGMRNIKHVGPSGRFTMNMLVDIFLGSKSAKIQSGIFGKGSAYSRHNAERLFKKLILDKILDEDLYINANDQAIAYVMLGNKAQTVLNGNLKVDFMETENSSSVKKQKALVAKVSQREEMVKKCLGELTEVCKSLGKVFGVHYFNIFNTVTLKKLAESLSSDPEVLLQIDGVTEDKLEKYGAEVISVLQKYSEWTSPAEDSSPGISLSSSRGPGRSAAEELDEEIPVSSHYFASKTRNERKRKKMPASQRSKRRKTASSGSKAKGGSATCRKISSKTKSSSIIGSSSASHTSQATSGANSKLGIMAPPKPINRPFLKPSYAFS
Procedure, shortened: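 BLM 50 nM in 25 mM Tris-HCl pH 8.0, 5 mM NaCl, 2 mM MgCl2, 1 mM DTT, 0.01% Tween-20, 2.5 ug/ml poly(dI-dC); 15 min cpd preinc, RT. Start: 200 nM forked DNA + 2 mM ATP (final). TAMRA read, 2 reads 2 h apart.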

[29] = target: Thyrotropin receptor (Homo sapiens) (UniProt P16473); assay: qHTS Assay for Antagonists of the Thyroid Stimulating Hormone Receptor (AID 488980); further: 0% is about no effect
Procedure, shortened: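 HEK293 cells transfected with human TSHR, suspended in HEPES-buffered HBSS with 70 uM RO 20-1724, were treated with compounds plus TSH at EC80 (4 nM final). cAMP was measured by competitive HTRF (cryptate anti-cAMP antibody, cAMP-d2 acceptor).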

[30] = target: Thyrotropin-releasing hormone receptor (Homo sapiens) (UniProt P34981); assay: qHTS for Small Molecule Agonists and Allosteric Enhancers of Human TRH Receptor: Validation Screen for Agonists (AID 493127;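 active means calcium activation more than 3 SD above the typical response in the agonist read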; further: 0% is about no effect); conditions: TRH receptor agonist cell assay; at 2 µM; stronger effect = higher value
Procedure, shortened: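 TRHR cells loaded with fluo-8 calcium dye; FDSS kinetic fluorescence (Ex 480/Em 530) read at 1 s/cycle after 23 nL compound addition. Agonist-mode calcium response recorded before the 10 nM TRH (EC20) addition.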

C/C=C1\C(=O)CC2C3CCC4=CC(=O)CC[C@]4(C)C3CC[C@]12C (stereo partly specified)
72.1%: max response ([2]; measured here: cell count channel max response)
74.6%: max response ([2]; measured here: lipid channel max response)
active: Potency [6] 11.2 µM | Potency [7] 14.1 µM | Potency [8] 10 µM | Potency [9] 7.08 µM | Potency [10] 11.2 µM
inactive: outcome [1] | activity change, negative = inhibition ([2]; at 57.5 µM (top of the series)) 1.38% | Potency [3] | Potency [4] | Potency [5] | Potency [11] | Potency [12] | Potency [13] | Potency [14] | Potency [15] | outcome [16] | outcome [17] | outcome [18] | Potency [19] | Potency [20]

CN(Cc1ccccc1)C(=O)[C@H](Cc1ccc2ccccc2c1)NC(=O)[C@@H]1CCCN1C(=O)Nc1ccccc1[N+](=O)[O-]
inactive: Potency [20] | Potency [21] | max response [23] 12.2%
active: Potency [22] 10 µM

C=C[C@H]1CN2CCC1C[C@@H]2C(O)c1ccnc2ccc(OC)cc12 (stereo partly specified)
inactive: Potency [20] | Potency [21] | Potency [24]
39.8 µM (active) and inactive: Potency [22]

Cc1ccc(OCC(O)C(C)NC(C)C)c2c1CCC2 (stereo unspecified)
inactive: outcome [1] | Potency [3] | Potency [4] | Potency [5] | outcome [27] | Potency [11] | Potency [28] | Potency [12] | Potency [15] | outcome [29] | activation [30] 2.81% | outcome [17] | outcome [18] | Potency [19] | Potency [20]
active: Potency [6] 2.82 µM | Potency [7] 2.82 µM | Potency [25] 11.2 µM | Potency [26] 12.6 µM | Potency [9] 1.58 µM | Potency [10] 11.2 µM
